# HEK293 cAMP cs: counter-screen for TSHR agonists: cAMP increase in parental HEK293. parental HEK293 CNG cAMP sensor, membrane potential fluorescence. Potency, µM (top dose mostly 57.1 µM), inactives show at the highest dose activation, actives largely listed as activators. 73,000 tested, 2.5% active. AID 938; further: % of control where 0% means no effect; nearly all actives have a fitted effect of over 55% in size
#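 Parental HEK 293 cells stably expressing a cAMP-gated CNG channel were loaded with membrane potential dye containing 100 uM RO 20-1724 for 60 min. Compound added for 30 min; depolarization read as fluorescence intensity at 590 nm.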
# ERK AVP block: inhibitors of vasopressin-stimulated ERK signaling pathway; HEK293-V1b, vasopressin-stimulated pERK AlphaScreen; Potency, µM (doses to about 57.5 µM), for inactives: at the top dose activity, negative = inhibition, most hits filed as inhibitors; 72,000 tested, 0.99% active; further: on the % scale 0 is the no-effect control and ±100 the full control effect; nearly all actives have a fitted effect of over 55% in size
#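 Overnight-seeded V1b-HEK293 cells in 1% FBS got compound, then vasopressin (25 nM final, 5 min, 37C), then lysis buffer. AlphaScreen detection of phospho-ERK; activity normalized to basal and full-stimulation controls.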
# TSHR ag: activates the human thyroid stimulating hormone receptor | P16473 | HEK293-CNG-TSHR cells (CNG channel as cAMP sensor), membrane potential dye, cAMP | Potency, µM (series often up to 57.1 µM), for inactives: at the top dose activation, actives largely listed as activators | 73,000 tested, 0.48% active; active means well fitted activation curve with a large enough effect in the main read-out, with a control signal flat, not every such curve was filed as active; inconclusive means small, poorly fitted or top-dose-only effect, or a change in a side signal; inactive means no such curve, though single readings can be large or run the other way; % of control where 0% means no effect;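 further: the control signal comes from parental cells without the receptor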
# Target sequence (P16473 whole entry, looked up): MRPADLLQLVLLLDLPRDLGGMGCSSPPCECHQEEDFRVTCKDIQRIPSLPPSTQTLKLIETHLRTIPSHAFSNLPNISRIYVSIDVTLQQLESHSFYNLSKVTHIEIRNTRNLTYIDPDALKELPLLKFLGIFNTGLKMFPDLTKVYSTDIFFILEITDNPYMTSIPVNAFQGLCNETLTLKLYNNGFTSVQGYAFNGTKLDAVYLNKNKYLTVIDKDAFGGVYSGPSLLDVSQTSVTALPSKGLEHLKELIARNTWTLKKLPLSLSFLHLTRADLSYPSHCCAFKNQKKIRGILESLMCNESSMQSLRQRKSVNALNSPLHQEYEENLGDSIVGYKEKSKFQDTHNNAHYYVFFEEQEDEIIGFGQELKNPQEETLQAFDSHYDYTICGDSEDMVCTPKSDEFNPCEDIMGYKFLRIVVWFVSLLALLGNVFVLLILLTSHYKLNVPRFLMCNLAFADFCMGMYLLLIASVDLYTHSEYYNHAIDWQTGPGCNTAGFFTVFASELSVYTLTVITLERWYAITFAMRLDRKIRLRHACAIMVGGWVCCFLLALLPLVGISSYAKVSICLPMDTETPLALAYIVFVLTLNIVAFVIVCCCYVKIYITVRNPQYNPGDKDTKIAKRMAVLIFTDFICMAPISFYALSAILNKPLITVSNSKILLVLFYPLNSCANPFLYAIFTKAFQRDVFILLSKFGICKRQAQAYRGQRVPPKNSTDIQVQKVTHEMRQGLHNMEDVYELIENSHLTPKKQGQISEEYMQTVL
#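 cAMP rise detected as CNG-channel membrane depolarization by fluorescent dye (emission 590 nm), 30 min after compound, following 60 min dye loading containing 100 uM RO 20-1724 at room temperature. Cells: TSHR/CNG HEK 293, with parental CNG HEK 293 as control.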
# PK Bst: pyruvate kinase (B. stearothermophilus) modulation; purified pyruvate kinase, luminescence ATP production; ribose 5-phosphate activator present at AC10; Potency, µM; 51,000 tested, 1.2% active; AID 361; in the data active means potency below about 11 µM; inconclusive means mostly about 12 µM to 25 µM;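 the screen sought inhibitors and activators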;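 further: scaled between full activation by ribose 5 phosphate and full inhibition by luteolin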
# FLuc inh: inhibitors of firefly luciferase. P08659. purified firefly luciferase, luminescence, 8 min. Potency, µM (highest dose often 57.1 µM), for the others: at the top dose activity change, negative = inhibition, actives largely listed as inhibitors. 72,000 tested, 2.2% active; further: on the % scale 0 is the no-effect control and ±100 the full control effect; nearly all actives have a fitted effect of over 40% in size
#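 Here, luciferase activity is measured as luminescence following an 8 min room-temperature reaction at 10 uM ATP, pH 7.2. Every library sample is titrated.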
# Tau fil binding: binders of human tau filaments. P10636. recombinant tau filaments, thioflavin S fluorescence, 15 h; filaments grown with octadecylsulfate alongside compound. Potency, µM (doses to about 57.1 µM), for the others: top-dose activity change, negative = inhibition. 71,000 tested, 2% active;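 further: on the % scale 0 is the no-effect control and ±100 the full control effect; actives lower thioflavin S fluorescence by blocking filaments or displacing dye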
#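 Assay mix: 1 uM His-tagged tau, 30 uM sodium octadecylsulfate, thioflavine S dye in HEPES/NaCl/DTT buffer. Compound is added prior to the inducer. Fluorescence after 15 h at 37 C.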
# The depositor's hits bear a star; i = inactive; ? = inconclusive; . = no result given; [ ] = remark or other dose. Sampled rows, rich in hits. Any-hit rate of the full collection: about 7.2%. Unless noted, the call rests on the fitted dose curve; in most records, active means well fitted curve in the direction sought with a large enough effect; inconclusive means small, poorly fitted or top-dose-only effect, or another doubt; inactive means no such curve, though single readings can be large; an effect the other way counts as inactive or inconclusive. Potency means the concentration at half of the fitted maximal effect.
SMILES,HEK293 cAMP cs,ERK AVP block,TSHR ag,PK Bst,FLuc inh,Tau fil binding
CCCCCCCC#Cc1ccccc1C(NC(=O)OC)C(C(=O)OC)C(=O)OC (stereo not given),24%[11.4 µM],13%[11.5 µM],12%[11.4 µM],.,.,.
CN1CCN(C(=O)c2cc3nc(-c4ccc(Cl)cc4)cc(C(F)(F)F)n3n2)CC1,4%[11.4 µM],-21%,3%[11.4 µM],.,0%,2.5µM*
CN(C)c1ccc(C(=O)Nc2nc3c(s2)CCCC3)cc1,1%,.,-5%,.,5µM*,58%
CC(=O)C1CCC2C3CC=C4CC(O)CC[C@@]4(C)C3CC[C@]12C (stereo not given in full),.,9%,.,.,.,.
COc1ccccc1-c1nc(-c2cccc(C)c2)no1,18%,15%,-5%,9.4*,13µM*,-18%
C=CCNc1ncnc2c1cnn2-c1ccc(Cl)cc1,-3%,.,-23%,.,2.5µM*,165%
COc1cccc(Cn2c(=O)c(CCc3ccccc3)nc3cnc(N4CCNCC4)nc32)c1,11%,-20%,-2%,.,2%[11.4 µM],99%
CCN(CC)C[C@@H]1CCCCN1CC(=O)N1c2ccccc2C(=O)Nc2cccnc21,13%,2%,10%,.,2%,-30%
N#Cc1c(NC(=O)CSc2ncnc3c2cnn3-c2ccccc2Cl)sc2c1CCCC2,6%,0%,12%,>57,3%,-9%
CCCn1c(=N)n(CC(O)COc2cccc(C)c2)c2ccccc21 (stereo not given),16µM*,5%,?,>57,-1%,44%
CC1N/C(=C\C(=O)c2ccccc2)N(O)C1(C)C (stereo not given),6%,-1%,2%,i,13µM*,15%
CC(C)=NO[C@@H](C)c1cn([C@@H]2COC[C@@H]2O)nn1,1%[11.4 µM],10%[11.5 µM],4%[11.4 µM],.,0%[11.4 µM],.
CC(=O)c1cccc(NC(=O)Nc2ccc(C(=O)N3CCOCC3)cc2)c1,-6%,-1%,-9%,.,13µM*,-9%
COc1ncc2nc(-c3cccs3)c(=O)n(C)c2n1,10%,-14%,-8%,.,-3%[11.4 µM],i
Cc1ccc(C(=O)CSc2nnc(CNc3nc(-c4ccccc4)cs3)n2C)cc1,15%,13µM*,24%,>57,2%,14%
COC(=O)[C@H](C)[C@@H]1C[C@@]1(C)[C@@H](NC(=O)OCc1ccccc1)c1ccccc1,16µM*,-13%,?,.,.,-7%
Cc1cc(N2CCOCC2)nc2cc(O)ccc12,6.3µM*,.,?,.,-23%,18%
Nn1c(Nc2ccccc2)nc2ccccc21,-1%,-5%,-9%,.,13µM*,-2%
CNC(=O)c1ccccc1,-8%,17%,-9%,.,.,-4%
CC(C)(C)c1ccc(-c2nnc(SCC(=O)O)n2N)cc1,16%,15%,-4%,.,16µM*,9%
CCOC(=O)C1CCCN(C(=O)Cn2sc3nc(C)cc(C)c3c2=O)C1 (stereo not given),4%,?,1%,.,13µM*,-16%
CCOC(=O)c1c(-c2ccc(C)o2)csc1NC(=O)CN1CCN(CC)CC1,22%,-2%,2%,.,-3%,78%
CCOC(=O)C(C(C)=O)c1c(Br)c(O)c(O)c2c(C(=O)c3ccc(C)cc3)coc12 (stereo not given),14%,?,11%,>57,-6%,10µM*
Nc1nc(N)c(N=Nc2ccc(C(=O)O)c(O)c2)c(N)n1,11%[11.4 µM],21%[11.5 µM],3%[11.4 µM],.,-2%[11.4 µM],0%[11.4 µM]
O=C(CSCc1nc2ccccc2[nH]1)N1CCN(c2cccc(Cl)c2)CC1,?,25µM*,?,>57,3%,-10%
CCOc1ccc(Nc2cc(C)nc(N3CCOCC3)n2)cc1,5%,14%,3%,1.4*,1%,-10%
COCCn1c(=O)cnc2cnc(N(C)C)nc21,2%,2%,1%,.,2%[11.4 µM],0%
O=c1c(-c2ccccc2)n[nH]c2ccccc12,11%,-4%,1%,i,13µM*,-10%

# Source: PubChem
